Screening results: PubChem BioAssay, several laboratories
GLD-1 RNA inh – GLD-1-TGE RNA interaction inhibition (C. elegans). purified GLD-1 + fluorescein TGE RNA, fluorescence polarization. Q17339. inhibition, % at 5.96 µM. 0.44% of 320,000 active;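 active = percent inhibition above a per-plate cutoff, the plate mean of test compounds plus 3 SD, cut at about 30% in these data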;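 note: 0% = DMSO wells with GLD-1 and probe and 100% = wells lacking GLD-1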
Target sequence (Q17339 whole entry, looked up): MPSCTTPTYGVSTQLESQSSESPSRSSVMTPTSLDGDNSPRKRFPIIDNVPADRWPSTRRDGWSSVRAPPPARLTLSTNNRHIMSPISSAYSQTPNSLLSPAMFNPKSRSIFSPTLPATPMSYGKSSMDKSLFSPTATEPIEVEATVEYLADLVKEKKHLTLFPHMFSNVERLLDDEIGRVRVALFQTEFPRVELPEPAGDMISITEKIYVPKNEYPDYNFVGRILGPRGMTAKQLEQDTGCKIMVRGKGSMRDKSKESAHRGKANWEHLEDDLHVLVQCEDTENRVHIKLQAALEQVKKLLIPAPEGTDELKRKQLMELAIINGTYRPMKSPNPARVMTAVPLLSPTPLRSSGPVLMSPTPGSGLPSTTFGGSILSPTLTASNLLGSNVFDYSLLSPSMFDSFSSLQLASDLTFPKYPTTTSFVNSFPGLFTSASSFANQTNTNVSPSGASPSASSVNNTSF
Bim-Mcl-1 – disrupts Bim peptide binding to human Mcl-1; Q07820; Bead-based flow cytometry, Bim peptide-Mcl-1 binding; inhibition, % at 10 µM; 0.1% of 190,000 active; AID 1009; in the data active = inhibition above about 40%;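 note: 0% = no compound tracer wells and 100% = peptide blocker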
MCL1-BIM inh – MCL1-BIM-BH3 interaction inhibition (human); Q07820; GST-MCL1 / FITC-Bim-BH3 fluorescence polarization; inhibition, % at 10.9 µM; 0.68% of 320,000 active; AID 2057;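 active = inhibition above the mean inhibition of all tested compounds plus 3 SD, set per campaign, cut at about 40% in these data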;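 note: 0% = DMSO wells and 100% = unlabeled Bim-BH3 peptide control; higher means more loss of mP so more displacement of Bim peptide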
Mcl1-Bid inh – Mcl-1/Bid interaction inhibition. inhibition, % at 21.7 µM. TR-FRET Mcl-1/Bid-Dy647 peptide binding, 1536-well. 0.97% of 220,000 active. Q07820;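 active = compounds that cut the binding signal by more than half at the single screening dose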;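 note: His-tagged Mcl-1 with europium anti-His antibody binding Bid BH3 peptide; 0% = Mcl-1 plus peptide wells and 100% = peptide-only wells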
Mcl1-Noxa inh – disrupts binding of human Mcl-1 to Noxa peptide; Q07820; TR-FRET Mcl-1/Noxa peptide binding, 2 h; inhibition, % at 21.7 µM; 1.5% of 220,000 active;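 active = compounds that cut the protein-peptide binding signal by more than 50% relative to plate controls in a single-dose test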;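 note: His-tagged Mcl-1 with rhodamine Noxa BH3 peptide and terbium anti-His antibody; 0% = Mcl-1 plus Noxa peptide wells and 100% = peptide-only wells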
Bcl-xL primary – blocks human Bcl-xL binding to Bim BH3 peptide; 0.7% of 320,000 active; inhibition, % at 10.9 µM; Q07817; AID 2129; GST-Bcl-xL / FITC-Bim BH3 peptide fluorescence polarization;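 active = inhibition above the mean of all tested compounds plus 3 SD, cutoff set per campaign, cut at about 30% in these data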;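 note: 0% = DMSO wells and 100% = unlabeled Bim-BH3 peptide competitor; inhibitors lower millipolarization by displacing the labeled peptide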
Target sequence (Q07817 whole entry, looked up): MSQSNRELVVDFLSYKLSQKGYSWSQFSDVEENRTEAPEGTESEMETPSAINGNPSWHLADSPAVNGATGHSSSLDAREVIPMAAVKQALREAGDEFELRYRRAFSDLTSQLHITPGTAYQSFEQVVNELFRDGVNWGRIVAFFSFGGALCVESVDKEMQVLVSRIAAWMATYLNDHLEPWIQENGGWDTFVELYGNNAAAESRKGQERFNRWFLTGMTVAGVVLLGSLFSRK
An asterisk follows results filed as active; · = not tested or not shown; ! = not active in a repeat. Most compounds without a hit are left out; they make up all but 2.3% or so of the library.

SMILES | GLD-1 RNA inh | Bim-Mcl-1 | MCL1-BIM inh | Mcl1-Bid inh | Mcl1-Noxa inh | Bcl-xL primary
CC1CCc2sc(C(=O)Nc3ccc(N4CCOCC4)cc3)cc2C1 (centres undefined) | -6 | 0 | 0 | -28 | 52* | 6
CCOC(=O)Cc1csc(NC(=O)c2csc(C)c2)n1 | 7 | -5 | 8 | -17 | 8 | 3
Cc1cc(C(C)C)n2c(nc3ccccc32)c1C#N | -3 | 0 | -5 | -32 | 12 | 4
Cc1ccccc1Nc1nnc(SCC(=O)NC(=O)NCc2ccco2)s1 | 1 | -3 | 10 | -59 | 56* | 2
Cc1cc2c(C)c(C)c(=O)[nH]c2cc1N | -16 | -4 | 5 | -20 | 55* | 5
CNS(=O)(=O)c1ccc2nc(NC(=O)c3ccc(N4C(=O)CCC4=O)cc3)sc2c1 | 6 | -3 | 4 | -15 | 60* | 7
CC(C)OC(=O)c1cc(=O)[nH]c2ccccc12 | -1 | 2 | 3 | 7 | 12 | 5
Cc1ccc(-c2cc(C(=O)NN3CCOCC3)c3cc(Br)ccc3n2)o1 | 5 | 1 | 10 | 1 | 57* | 7
O=c1c(C(c2ccccc2)c2c(O)sc3ccccc3c2=O)c(O)sc2ccccc12 | 10 | -5 | 8 | 71* | 53* | 8
CCC1(C)NC(=O)N(CC(=O)Nc2sc3c(c2C(=O)OC)CCCCC3)C1=O (centres undefined) | 3 | -3 | -5 | -20 | 8 | 1
CCOC(=O)CSc1nnc(NC(=O)c2cccc([N+](=O)[O-])c2C)s1 | 3 | 12 | 2 | 9 | 9 | 2
O=c1c(C(c2ccc(Br)cc2)c2c(O)nc3n(c2=O)CCCS3)c(O)nc2n1CCCS2 | -4 | · | 7 | -33 | 6 | 8
O=C(O)CC12CSc3[nH]c(=O)sc3C1c1ccccc1OC2=O (centres undefined) | 5 | 0 | 7 | 66* | -4 | 1
CCOC(=O)c1cc2c(=O)n3cccc(C)c3nc2n(Cc2ccco2)c1=NC(=O)c1cccnc1 | · | 13 | · | -14 | 69* | ·
Cc1cc(NC2CCCCC2)nc(-c2ccccc2O)n1 | -2 | -3 | 5 | 52* | 28 | 4
C=CCn1c(CSCc2ccc(Cl)cc2Cl)nnc1SCC(=O)Nc1ccc(C(=O)O)cc1 | 6 | · | 1 | 6 | 11 | -5
COc1ccc(C(C(=O)NC(C)(C)C)N(Cc2cccnc2)C(=O)CCC(=O)Nc2cc(C)on2)cc1 (centres undefined) | 3 | · | -1 | · | · | -2
O=c1[nH]c2ccccc2nc1C(F)(F)C(F)F | 3 | 0 | -7 | 63* | 12 | 2
Cc1ccc(N=Cc2sccc2C)cc1C | -5 | 0 | 5 | -50 | 15 | 4
CCN(CC)c1ccc(NC(=O)c2cccnc2)c(C)c1 | 7 | -5 | 8 | -6 | 15 | 6
CN(C=[N+](C)C)c1cccc2c1C(=O)c1ccccc1C2=O | 18 | -1 | 38 | -23 | 16 | 35*
CC1(OC(=O)C2CCCC2)C(=O)C=C2C=C(c3ccsc3)N(C3CCCCC3)C=C2C1=O (centres undefined) | 24 | · | 23 | -63 | 23 | 30*
Cc1cccc(-c2nc(CS(=O)CC(=O)N3CC(C)CC(C)C3)c(C)o2)c1 (centres undefined) | -7 | · | 3 | · | · | 3
CCC1(C)Cc2sc3c(=O)[nH]c(=S)[nH]c3c2CO1 (centres undefined) | -1 | -5 | 8 | -24 | 54* | 7
O=C(N=c1ccn(-c2nc3ccccc3nc2NS(=O)(=O)c2ccccc2)cc1)c1cccs1 | 15 | -2 | 17 | -274 | -238 | 17
SMILES | GLD-1 RNA inh | Bim-Mcl-1 | MCL1-BIM inh | Mcl1-Bid inh | Mcl1-Noxa inh | Bcl-xL primary
S=C(NCc1ccccc1)N1CCN(C(=S)NCc2ccccc2)CC1 | 5 | · | 6 | · | · | 4
Cc1nc(NC(=O)c2ccccc2)sc1-c1csc(Nc2ccc(C(=O)O)cc2)n1 | · | · | · | 91* | 90* | ·
CCc1ccccc1NC(=O)CN1CCN(CC(=O)NCc2ccc(Cl)cc2)CC1 | 8 | · | -3 | · | · | -3
CCCC(C)NC(=O)c1ccccc1SC (centres undefined) | -8 | -2 | -2 | -21 | 9 | -1
COc1ccc2[nH]c(=O)c(CN(C(=O)C3CCCO3)c3ccc(C)c(C)c3)cc2c1 (centres undefined) | -2 | · | -8 | 100* | -18 | -2
CCOC(=O)C1=C(CSc2nc(CC)c(C)cc2C#N)OC(N)=C(C#N)C1c1ccccc1 (centres undefined) | -24 | -1 | -4 | -2 | 3 | 2
Cc1ccc2[nH]c(O)c(N=NC(=O)c3ccc(NS(=O)(=O)c4cccs4)cc3)c2c1 | 7 | · | 19 | 11 | 71* | 12
O=C(O)c1ccc2c(c1)C1C=CCC1C(c1cc3c(cc1Br)OCO3)N2 (centres undefined) | 0 | -1 | 2 | -58 | 16 | 9
CCOC(=O)C1CCCN(Cc2cccs2)C1 (centres undefined) | -9 | 0 | 11 | 55* | 15 | 0
N#C/C(=C/c1ccc(F)cc1)c1nnc(NC(=O)c2ccccc2)s1 | 6 | · | 5 | 3 | 68* | 6
O=C(/C=C/c1ccco1)c1ccc(NC(=O)C23CC4CC(CC(C4)C2)C3)cc1 | -8 | -4 | -9 | 31 | 60* | -3
CCOC(=O)N1CCN(CC(=O)Nc2cc(OCC)ccc2OCC)CC1 | 1 | -4 | 0 | 60* | 34 | 6
O=C(CNS(=O)(=O)c1ccccc1)OCc1cccc([N+](=O)[O-])c1 | 5 | -3 | -2 | -7 | 4 | 38*
O=C(CN1CCCCC1)Nc1nnc(-c2ccc([N+](=O)[O-])cc2)s1 | -3 | -2 | 8 | -22 | 69* | 6
CCOC(=O)N1CCN(S(=O)(=O)c2ccc(Cl)cc2)CC1 | 2 | · | -2 | · | · | -1
COc1cc(/C=C/C(=O)c2ccc(NS(=O)(=O)c3ccc(C)cc3)cc2)cc(OC)c1O | -6 | 4 | 2 | 4 | 56* | 4
Cc1cc2oc(C(=O)Nc3ccc(S(=O)(=O)Nc4nccs4)cc3)cc(=O)c2cc1Cl | 4 | 7 | 8 | 26 | 62* | 5
Cc1ccc(C)c(N2C(=N)S/C(=C\c3ccc(-c4ccccc4C(=O)O)o3)C2=O)c1 | -30 | 2 | 6 | -27 | 9 | 7
Cc1nn(Cc2ccccc2)c(C)c1NC(=O)CSc1nc2c(c(C(F)(F)F)n1)CCc1ccccc1-2 | 6 | 3 | -8 | 64* | -15 | 2
Oc1ccc(-c2nc(-c3ccc(O)c(O)c3)cs2)cc1 | -2 | 0 | 24 | -2 | 59* | 18
COC(=O)c1cc(-c2ccc(C)o2)nc2ccccc12 | 5 | 0 | 24 | 2 | 78* | 13
Cc1nc2ccccc2c(=O)n1-c1ccc(F)c(NS(=O)(=O)c2ccccc2F)c1 | 1 | · | 3 | · | · | 7
O=C1CCCc2cc3c(cc21)CC1(C3)Cc2cc3c(cc2C1)C(=O)CCC3 | 4 | · | -16 | -2 | -8 | -2
Cc1ccc(-c2cc(C(=O)Nc3ccccc3C)c3ccccc3n2)o1 | 0 | -2 | 16 | 12 | 66* | 16
COCCn1cnnc1SCC(=O)Nc1cccc(S(=O)(=O)N2CCCCCC2)c1 | -1 | -1 | -24 | 54* | 2 | -7
COc1ccccc1/C=C/C=C1\Oc2c(ccc(O)c2CN2CCN(CCO)CC2)C1=O | -24 | 0 | 0 | -33 | -14 | 40*
COc1ccc(N(CC(=O)NC(C)(C)C)C(=O)CCC(=O)Nc2nccs2)cc1 | 9 | · | -4 | · | · | -2
